Compounds without any hit were thinned out: in the full panel of roughly 83,000, 20% have a hit.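 96-well plates, one dose, 48 hours. Percent growth reported; active if below 10.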 Active and inactive are the calls of the source.
What was measured:
Assay in all cases: NCI-60 one-dose screen, 48 h (100 = growth as untreated, 0 = no growth, -100 = all killed)
Conditions in all cases: 10 µM
[1] = tested on: RPMI-8226 leukemia
[2] = tested on: OVCAR-8 ovarian
[3] = tested on: OVCAR-5 ovarian
[4] = tested on: OVCAR-4 ovarian
[5] = tested on: SK-OV-3 ovarian
[6] = tested on: IGROV1 ovarian
[7] = tested on: OVCAR-3 ovarian
[8] = tested on: HS 578T breast
[9] = tested on: T-47D breast
[10] = tested on: BT-549 breast
[11] = tested on: MDA-MB-435 melanoma
[12] = tested on: SW-620 colon
[13] = tested on: MCF7 breast
[14] = tested on: HCT-116 colon
[15] = tested on: HCC-2998 colon
[16] = tested on: KM12 colon
[17] = tested on: MDA-MB-468 breast
[18] = tested on: NCI/ADR-RES ovarian

Measured: growth

COC1CC(Cn2cc(COc3ccc4ccc(=O)oc4c3)nn2)C(OCc2ccccc2)C(OCc2ccccc2)C1OCc1ccccc1 (stereo unspecified)
inactive: [1] 77.7% | [2] 103% | [3] 111% | [4] 93.4% | [5] 91.9% | [6] 107% | [7] 125% | [8] 109% | [9] 103% | [10] 122% | [11] 103% | [12] 97.1% | [13] 84.8% | [14] 76.6% | [15] 121% | [16] 109% | [17] 93.4%

O=C(Nc1ccccc1)Nc1nc2ccccc2s1
active: [17] -1.66%
inactive: [1] 78.3% | [2] 90.2% | [3] 92.4% | [4] 78.2% | [6] 54.8% | [7] 110% | [8] 86.9% | [18] 91.8% | [9] 25.5% | [10] 89.6% | [11] 97.2% | [12] 111% | [13] 21.4% | [14] 85.9% | [15] 85% | [16] 90.1%

COc1ccc(N(C)c2cc(C#N)nc3ccccc23)cc1N
active: [7] 7.72% | [11] -22.4% | [13] 9.87% | [14] 6.17% | [15] 7.99% | [16] 9.27% | [17] 3.98%
inactive: [1] 19.9% | [2] 14.1% | [3] 34.6% | [4] 55% | [5] 23.8% | [6] 17.1% | [8] 36.9% | [9] 20.8% | [10] 94.1% | [12] 19%

CCOP(=O)(OCC)O[C@H]1CC[C@]2(C)[C@H]3CC[C@@H]4[C@@H]([C@](C)(O)CCC=C(C)C)CC[C@@]4(C)[C@]3(C)CC[C@H]2C1(C)C
inactive: [2] 32.9% | [3] 44% | [4] 38.8% | [5] 37% | [7] 11.1% | [8] 11.4% | [11] 29.9% | [12] 14.9% | [15] 36% | [16] 21.1%
active: [1] 2.3% | [9] 9.26% | [10] -14.5% | [13] -0.325% | [14] 9.92% | [17] -23.3%

CCN1CCN(c2ccc(NC(=O)Nc3ccc4c(c3F)CCN4c3ccnc(C(=O)NC)c3)cc2C(F)(F)F)CC1
active: [1] -40.2% | [2] -75.4% | [4] -89.6% | [7] -85.6% | [10] -39.7% | [11] -92.7% | [12] -76.9% | [13] -77.9% | [14] -96.5% | [16] -83.3%
inactive: [3] 57.5% | [5] 103% | [6] 113% | [8] 68.3% | [9] 105% | [15] 120% | [17] 98.9%

O=c1c2ccccc2nc(COc2ccccc2)n1/N=C/c1ccc(N2CCCC2)cc1
inactive: [1] 64.1% | [2] 99% | [3] 96.6% | [4] 81.8% | [5] 113% | [7] 105% | [8] 94.8% | [9] 57.7% | [10] 84.8% | [11] 99.5% | [12] 109% | [13] 87.6% | [14] 79.5% | [15] 106% | [16] 96.7% | [17] 137%

CCCS(=O)(=O)c1oc(-c2ccc(F)cc2)nc1S(=O)(=O)c1ccc(F)cc1
active: [1] -46.6% | [2] -69.3% | [3] -68.3% | [4] -90.7% | [7] -96% | [18] -52.2% | [9] -67.9% | [10] -32.1% | [11] -80.3% | [12] -77.6% | [13] -65.7% | [14] 3.42% | [15] -59.8% | [17] -91.4%
inactive: [5] 83.3% | [8] 56.8% | [16] 41.8%

CCC(C)S(=O)(=O)c1oc(-c2ccc(C)cc2)nc1S(=O)(=O)c1ccccc1 (stereo unspecified)
inactive: [5] 65.5%
active: [1] -44.5% | [2] -65.8% | [3] -91.3% | [4] -83.7% | [7] -81.1% | [8] -12.1% | [18] -55.2% | [9] -73.5% | [10] -13.3% | [11] -98.2% | [12] -38.6% | [13] -56.5% | [14] -6.96% | [15] -84.6% | [16] -65% | [17] -93.4%

CCOC(=O)C1=C(N)N(c2ccc(Cl)cc2)C2=C(C(=O)CC(C)(C)C2)C1c1ccc(N2CCOCC2)cc1 (stereo unspecified)
inactive: [1] 99.9% | [2] 100% | [3] 106% | [4] 105% | [6] 98% | [7] 102% | [8] 109% | [18] 97.4% | [9] 90.8% | [10] 23.8% | [11] 101% | [12] 107% | [13] 93.2% | [14] 99.2% | [15] 103% | [16] 107% | [17] 84.2%

O=C(COc1ccc(NC(=O)Nc2ccc(Cl)cc2)cc1)N=Nc1c(O)[nH]c2ccc([N+](=O)[O-])cc12
inactive: [1] 22.3% | [2] 16.1% | [3] 69.4% | [5] 85.2% | [8] 13.7% | [18] 92.6% | [10] 22.2% | [11] 17% | [12] 19.9% | [15] 26.3%
active: [4] -11.6% | [7] -55.9% | [9] 7.65% | [13] -36.4% | [14] -37.8% | [16] -46.6% | [17] -54.6%

CC(=O)Nc1nc(-c2ccc(N3CCN(C)CC3)c(NS(=O)(=O)c3ccc(C(F)(F)F)cc3)c2)cs1
active: [1] -29.4% | [2] 8.42% | [7] -3.33% | [10] -29.4% | [11] 6.38% | [12] -41.6% | [14] -75.8% | [16] 2.44% | [17] -29.3%
inactive: [3] 44.8% | [4] 43.3% | [5] 77% | [6] 47.5% | [8] 38.6% | [9] 25.4% | [15] 15.4%

CN(CCF)c1ccc(/C=C/C(=O)c2ccc(N)cc2O)cc1
inactive: [1] 62.8% | [2] 70.6% | [3] 90% | [4] 68.8% | [6] 94.3% | [7] 80.8% | [8] 112% | [18] 71.7% | [9] 50.7% | [10] 64.1% | [11] 81.8% | [12] 90.3% | [13] 71.1% | [14] 73% | [15] 88.5% | [16] 44.4% | [17] 51.4%

COc1ccc2nc(Cl)c(-c3cc(-c4ccccc4)nc(=O)[nH]3)cc2c1
inactive: [2] 11.3% | [3] 93.1% | [4] 85.3% | [5] 108% | [6] 78.2% | [7] 16.6% | [8] 77.3% | [9] 37.8% | [10] 38.9% | [11] 75.9% | [12] 11.1% | [13] 10.2% | [15] 84.9% | [16] 18.3% | [17] 28.5%
active: [1] -14.7% | [14] 9.44%

CCCn1c(=O)c2[nH]c(-c3ccc(OCc4nc5ccc(C)cc5[nH]4)cc3)nc2n(CCC)c1=O
active: [4] 0.252% | [8] -12.4% | [9] -13.2%
inactive: [1] 29.3% | [2] 17.3% | [3] 40.6% | [6] 37% | [7] 18.2% | [18] 31.7% | [10] 36.3% | [11] 49.1% | [12] 27.5% | [13] 17.6% | [14] 14.6% | [15] 61.6% | [16] 69.7%

Cc1ccc(-c2nc3ccc(C(=O)N=Nc4c(O)[nH]c5ccc(Cl)cc45)cc3[nH]2)cc1
inactive: [1] 32.6% | [3] 18.2% | [5] 30.7% | [6] 18.1%
active: [2] -33.9% | [4] -63.6% | [7] -47.2% | [8] -0.441% | [9] -4.44% | [10] -1.74% | [11] -61.5% | [12] -34% | [13] -26.9% | [14] 0.963% | [15] -66.8% | [16] 4.98% | [17] -75%

O=C(NCCCCC(c1ccc(F)cc1)c1ccc(F)cc1)NCCCc1cccnc1
inactive: [2] 11.4% | [3] 27.9% | [4] 20.6% | [5] 23.6% | [6] 31.6% | [7] 26.5% | [8] 56.4% | [11] 11.9% | [12] 17.3% | [13] 13.2% | [15] 29.2% | [16] 18%
active: [1] -42.1% | [9] 5.2% | [10] -16.4% | [14] 3.26%

CC(C)C(=O)Nc1ccc(C(=O)NC(=S)Nc2ccc(C(=O)O)cc2)cc1
inactive: [1] 128% | [2] 111% | [3] 96.6% | [4] 111% | [5] 99.9% | [6] 106% | [7] 91.1% | [8] 98.8% | [9] 98.9% | [10] 79.5% | [11] 102% | [12] 107% | [13] 99.9% | [14] 104% | [15] 110% | [16] 106% | [17] 96%

COc1cc(C2CC(c3ccccc3)=Nc3c(N)nc(N)nc3N2)ccc1Oc1nc(Nc2ccc(F)cc2)nc(N(C)C)n1 (stereo unspecified)
active: [13] 2.04% | [14] 3.43% | [17] 1.47%
inactive: [1] 13.5% | [2] 40.4% | [3] 85.8% | [4] 35.5% | [5] 87.2% | [6] 50.8% | [7] 36.4% | [8] 48.1% | [9] 54.4% | [10] 45% | [11] 15.4% | [12] 44.6% | [15] 47.7% | [16] 31.6%
